# According to PubChem BioAssay:
# Calls of active or inactive are those of the source.
# Tests used:
# [1] = binders of probe aFSTL3 on microarray, primary screen, stem cell growth factor project, biochemical, small-molecule microarray, fluorescence 635/667 (AID 1064); settings: higher = more signal;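 note: measures binding of the biotinylated anti-FSTL3 antibody to printed compounds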
# [2] = binders from COS7 lysate, DM2A8 probe, primary screen, torsin A project, cell lysate, small-molecule microarray, fluorescence 635/667 (AID 1065); settings: higher = more signal, COS7 lysate expressing mutant human TOR1A
# [3] = binders of probe aFGF2 on microarray, primary screen, stem cell growth factor project, biochemical, small-molecule microarray, fluorescence 635/667 (AID 1067); settings: higher = more signal;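 note: measures binding of biotinylated aFGF2 protein to printed compounds on slides; z-score merges feature fluorescence and signal-to-noise across triplicate slides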
# [4] = binders of probe aFGF10 on microarray, primary screen, stem cell growth factor project, biochemical, small-molecule microarray, fluorescence 635/667 (AID 1071); settings: higher = more signal;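 note: score merges 667 nm spot intensity and signal to noise from triplicate slides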
# [5] = biological target: Neurogenic locus notch homolog protein 2 (Homo sapiens) (UniProt Q04721); assay: Notch2 binders on small-molecule microarrays, primary screen, biochemical, small-molecule microarray, 635 nm fluorescence, stem cell growth factors (AID 1073); settings: Notch2 binding, higher = more signal
# [6] = biological target: Pro-neuregulin-1, membrane-bound isoform (Homo sapiens) (UniProt Q02297); assay: NRG1 binders on small-molecule microarrays, primary screen, psychiatric disease protein project, biochemical, small-molecule microarray, fluorescence 635/667 (AID 1075); settings: NRG1 binding, 635 nm fluorescence, higher = more signal;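 note: score combines 667 nm spot fluorescence with signal to noise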
# [7] = test system: Neuregulin-1 EGF-like domain; assay: binders of neuregulin-1 EGF-like domain, primary screen, biochemical, small-molecule microarray, 635 nm fluorescence (AID 1081); settings: small-molecule microarray binding, higher = more signal;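 note: binding of the protein to compounds printed on small-molecule microarray slides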
# [8] = FRG1 promoter luciferase signal modulators, primary screen, FRG1 inhibition for FSHD, cell-based, C2C12 myotubes, firefly/Renilla luciferase, luminescence (AID 1084); settings: higher = more signal, called active from +8 up or from −8 down
# [9] = binders of probe aFST on microarray, primary screen, stem cell growth factor project, biochemical, small-molecule microarray, fluorescence 635/667 (AID 1086); settings: higher = more signal;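 note: score merges 667 nm fluorescence with signal-to-noise of each printed compound spot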
# [10] = binders of probe aHhip on microarray, primary screen, stem cell growth factor project, biochemical, small-molecule microarray, fluorescence 635/667 (AID 1087); settings: higher = more signal;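 note: score merges spot fluorescence at 667nm with spot signal to noise ratio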
# Pro-neuregulin-1, membrane-bound isoform (Homo sapiens), sequence (Q02297 whole entry, looked up, the tested form may be a part, canonical isoform): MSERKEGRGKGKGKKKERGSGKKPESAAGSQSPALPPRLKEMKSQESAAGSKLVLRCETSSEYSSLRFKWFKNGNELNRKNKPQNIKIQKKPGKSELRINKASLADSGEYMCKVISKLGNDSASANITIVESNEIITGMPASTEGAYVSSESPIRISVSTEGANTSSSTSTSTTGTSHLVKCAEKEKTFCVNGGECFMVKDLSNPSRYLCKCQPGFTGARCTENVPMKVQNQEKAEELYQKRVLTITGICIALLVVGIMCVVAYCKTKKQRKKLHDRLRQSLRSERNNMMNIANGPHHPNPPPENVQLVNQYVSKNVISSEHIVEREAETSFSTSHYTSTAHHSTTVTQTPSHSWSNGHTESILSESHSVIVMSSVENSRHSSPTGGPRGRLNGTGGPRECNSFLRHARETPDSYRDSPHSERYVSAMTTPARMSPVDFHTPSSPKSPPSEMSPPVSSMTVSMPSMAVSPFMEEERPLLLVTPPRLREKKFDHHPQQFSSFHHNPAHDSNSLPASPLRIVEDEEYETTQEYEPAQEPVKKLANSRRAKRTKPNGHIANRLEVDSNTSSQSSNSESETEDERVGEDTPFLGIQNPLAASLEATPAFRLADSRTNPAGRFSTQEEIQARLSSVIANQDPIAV
# Neurogenic locus notch homolog protein 2 (Homo sapiens), sequence (Q04721 whole entry, looked up, canonical isoform): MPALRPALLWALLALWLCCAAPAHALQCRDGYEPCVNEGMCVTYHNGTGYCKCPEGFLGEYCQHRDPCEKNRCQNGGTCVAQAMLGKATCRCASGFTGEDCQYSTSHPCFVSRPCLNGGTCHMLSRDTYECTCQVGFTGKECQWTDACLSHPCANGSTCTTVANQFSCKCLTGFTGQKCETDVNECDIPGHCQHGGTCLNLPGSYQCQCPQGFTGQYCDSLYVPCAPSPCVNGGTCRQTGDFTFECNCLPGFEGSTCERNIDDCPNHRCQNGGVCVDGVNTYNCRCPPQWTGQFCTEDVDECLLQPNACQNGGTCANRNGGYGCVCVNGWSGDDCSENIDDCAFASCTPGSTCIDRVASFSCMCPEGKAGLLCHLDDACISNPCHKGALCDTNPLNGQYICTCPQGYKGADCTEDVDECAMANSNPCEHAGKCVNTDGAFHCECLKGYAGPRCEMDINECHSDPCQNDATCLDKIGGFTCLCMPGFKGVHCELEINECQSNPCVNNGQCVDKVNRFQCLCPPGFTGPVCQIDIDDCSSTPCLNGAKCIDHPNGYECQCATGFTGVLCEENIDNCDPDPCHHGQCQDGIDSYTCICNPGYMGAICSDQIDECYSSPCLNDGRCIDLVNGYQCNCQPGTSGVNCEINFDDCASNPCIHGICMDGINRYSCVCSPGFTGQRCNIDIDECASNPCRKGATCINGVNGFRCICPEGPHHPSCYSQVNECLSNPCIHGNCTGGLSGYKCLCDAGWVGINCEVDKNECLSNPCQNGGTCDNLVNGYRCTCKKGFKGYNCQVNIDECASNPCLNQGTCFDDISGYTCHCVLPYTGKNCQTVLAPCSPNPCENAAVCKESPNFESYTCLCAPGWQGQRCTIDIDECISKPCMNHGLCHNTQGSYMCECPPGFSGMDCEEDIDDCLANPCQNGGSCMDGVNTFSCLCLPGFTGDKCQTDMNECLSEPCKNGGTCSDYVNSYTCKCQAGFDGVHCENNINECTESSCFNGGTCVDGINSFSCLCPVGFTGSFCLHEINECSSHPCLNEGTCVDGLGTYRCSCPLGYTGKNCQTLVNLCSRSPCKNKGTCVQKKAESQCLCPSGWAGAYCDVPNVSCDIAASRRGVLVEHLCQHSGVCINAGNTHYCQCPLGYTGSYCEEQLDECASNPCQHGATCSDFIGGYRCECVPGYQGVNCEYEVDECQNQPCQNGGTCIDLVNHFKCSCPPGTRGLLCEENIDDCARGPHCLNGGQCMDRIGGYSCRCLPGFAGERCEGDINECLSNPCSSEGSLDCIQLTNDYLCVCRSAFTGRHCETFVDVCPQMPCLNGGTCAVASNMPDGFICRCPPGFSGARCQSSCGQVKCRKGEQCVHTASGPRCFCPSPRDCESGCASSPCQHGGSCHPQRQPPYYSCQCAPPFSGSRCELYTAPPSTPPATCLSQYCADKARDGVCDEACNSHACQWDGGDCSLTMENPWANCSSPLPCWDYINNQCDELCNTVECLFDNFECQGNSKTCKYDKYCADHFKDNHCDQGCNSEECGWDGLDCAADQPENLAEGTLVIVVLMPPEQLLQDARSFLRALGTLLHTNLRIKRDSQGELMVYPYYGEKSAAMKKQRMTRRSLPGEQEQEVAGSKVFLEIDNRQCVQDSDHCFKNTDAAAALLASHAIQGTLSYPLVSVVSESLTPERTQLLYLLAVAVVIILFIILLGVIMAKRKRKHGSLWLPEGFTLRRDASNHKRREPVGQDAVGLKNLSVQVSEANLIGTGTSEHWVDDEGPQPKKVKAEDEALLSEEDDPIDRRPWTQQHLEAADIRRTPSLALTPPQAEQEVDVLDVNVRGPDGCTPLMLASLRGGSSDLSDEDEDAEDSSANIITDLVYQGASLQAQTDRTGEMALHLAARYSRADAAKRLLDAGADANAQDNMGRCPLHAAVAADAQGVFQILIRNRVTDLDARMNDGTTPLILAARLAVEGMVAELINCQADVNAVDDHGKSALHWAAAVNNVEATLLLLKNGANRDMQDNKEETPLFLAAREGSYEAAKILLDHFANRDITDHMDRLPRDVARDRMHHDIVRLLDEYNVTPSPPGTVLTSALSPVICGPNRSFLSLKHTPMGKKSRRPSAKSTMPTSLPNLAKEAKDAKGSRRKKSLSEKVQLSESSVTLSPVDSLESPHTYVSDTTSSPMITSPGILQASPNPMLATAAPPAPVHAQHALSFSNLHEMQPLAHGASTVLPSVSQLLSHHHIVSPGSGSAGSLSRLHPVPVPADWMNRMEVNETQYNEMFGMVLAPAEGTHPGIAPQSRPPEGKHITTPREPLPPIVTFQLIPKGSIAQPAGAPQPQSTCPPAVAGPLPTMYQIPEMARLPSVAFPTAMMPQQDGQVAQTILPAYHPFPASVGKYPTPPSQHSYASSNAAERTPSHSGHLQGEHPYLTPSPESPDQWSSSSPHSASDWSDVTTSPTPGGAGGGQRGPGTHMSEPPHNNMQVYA
compound,measurement,setting,value
O=C(NN=C1C[C@@H](O)[C@@H](O)[C@@H]2[C@@H]3C(=O)N(C4CCCCC4)C(=O)[C@@H]3CC[C@@H]12)OCc1ccccc1,composite z-score,[1],-0.107
same,composite z-score,[2],0.2
same,composite z-score,[3],-0.0667
same,composite z-score,[4],0.0505
same,composite z-score,[5],-0.103
same,composite z-score,[6],-0.32
same,composite z-score,[7],-0.235
same,z-score,[8],0.448 (inactive)
same,composite z-score,[9],0.818
same,composite z-score,[10],-0.16
O=C1[C@H]2[C@H]3[C@H](O)[C@H](O)CC(=NOC[C@@H](O)COCc4ccco4)[C@H]3CC[C@H]2C(=O)N1C[C@@H]1CCCO1,composite z-score,[1],-0.634
same,composite z-score,[2],1.03
same,composite z-score,[3],-0.265
same,composite z-score,[4],0.133
same,composite z-score,[5],0.256
same,composite z-score,[6],-0.285
same,composite z-score,[7],1.15
same,z-score,[8],0.839 (inactive)
same,composite z-score,[9],-0.181
same,composite z-score,[10],-0.337
Cc1ccc(S(=O)(=O)N[C@@H]2COC(=O)[C@@H](C)COC(=O)CC=C[C@H]2C)cc1,composite z-score,[1],-0.305
same,composite z-score,[2],0.155
same,composite z-score,[3],-0.0777
same,composite z-score,[4],0.259
same,composite z-score,[5],0.672
same,composite z-score,[6],-0.126
same,composite z-score,[7],0.167
same,z-score,[8],0.204 (inactive)
same,composite z-score,[9],0.045
same,composite z-score,[10],0.251
C[C@H]1COC(=O)[C@@H]2CCCN2C(=O)[C@@H](C)COC(=O)[C@H](Cc2ccccc2)NC1=O,composite z-score,[1],-0.596
same,composite z-score,[2],0.142
same,composite z-score,[3],-0.183
same,composite z-score,[4],0.525
same,composite z-score,[5],0.731
same,composite z-score,[6],-0.147
same,composite z-score,[7],0.184
same,z-score,[8],-0.0297 (inactive)
same,composite z-score,[9],0.761
same,composite z-score,[10],-0.0645
O=C1C[C@@H](O)[C@@H](O)[C@@H]2[C@@H]3C(=O)N(C[C@@H]4CCCO4)C(=O)[C@@H]3CC[C@H]12,composite z-score,[1],-0.469
same,composite z-score,[2],0.207
same,composite z-score,[3],-0.0901
same,composite z-score,[4],0.377
same,composite z-score,[5],0.733
same,composite z-score,[6],0.17
same,composite z-score,[7],0.723
same,z-score,[8],-0.0616 (inactive)
same,composite z-score,[9],0.158
same,composite z-score,[10],-0.487
CON=CC[C@@H]1C=C[C@H](OC(C)=O)[C@@H](COC(C)=O)O1,composite z-score,[1],-0.043
same,composite z-score,[2],0.0682
same,composite z-score,[3],-0.0006
same,composite z-score,[4],0.119
same,composite z-score,[5],0.255
same,composite z-score,[6],-0.189
same,composite z-score,[7],-0.686
same,z-score,[8],0.41 (inactive)
same,composite z-score,[9],0.143
same,composite z-score,[10],0.151
O=C1C[C@@H](O)[C@@H](O)[C@@H]2[C@@H]3C(=O)N(c4cccc(Oc5ccccc5)c4)C(=O)[C@@H]3CC[C@H]12,composite z-score,[1],-0.499
same,composite z-score,[2],0.247
same,composite z-score,[3],-0.0985
same,composite z-score,[4],0.206
same,composite z-score,[5],0.484
same,composite z-score,[6],0.241
same,composite z-score,[7],0.413
same,z-score,[8],-0.0447 (inactive)
same,composite z-score,[9],0.167
same,composite z-score,[10],-0.153
COC(=O)CC=C[C@@H](C)[C@@H](C=NOCC[C@@H]1C=C[C@H](OC(C)=O)[C@@H](COC(C)=O)O1)NS(=O)(=O)c1ccc(C)cc1,composite z-score,[1],-0.186
same,composite z-score,[2],1.86
same,composite z-score,[3],-0.129
same,composite z-score,[4],-0.371
same,composite z-score,[5],-0.134
same,composite z-score,[6],-0.512
same,composite z-score,[7],-0.123
same,z-score,[8],0.0469 (inactive)
same,composite z-score,[9],0.153
same,composite z-score,[10],-0.0296
CCOC(=O)[C@H](CC(C)C)NC(=O)CCC1CC(OC(=O)NCCc2ccc(F)cc2)CC2(CCCC(COC(=O)NCCc3ccc(Cl)cc3)O2)O1 (stereo not given in full),composite z-score,[1],-0.543
same,composite z-score,[2],1
same,composite z-score,[3],-0.0267
same,composite z-score,[4],0.491
same,composite z-score,[5],0.74
same,composite z-score,[6],0.0742
same,composite z-score,[7],1.06
same,z-score,[8],1.57 (inactive)
same,composite z-score,[9],0.197
same,composite z-score,[10],0.208
COC(=O)CC=C[C@@H](C)[C@@H](C=NO[C@H](C)c1cn([C@H](CO)Cc2ccccc2)nn1)NS(=O)(=O)c1ccc(C)cc1,composite z-score,[1],-0.468
same,composite z-score,[2],2.12
same,composite z-score,[3],-0.165
same,composite z-score,[4],-0.147
same,composite z-score,[5],-0.303
same,composite z-score,[6],-0.211
same,composite z-score,[7],0.0224
same,z-score,[8],-0.25 (inactive)
same,composite z-score,[9],0.227
same,composite z-score,[10],-0.251
CON=C[C@@H](C)[C@H](OCc1ccccc1)C(C)C,composite z-score,[1],0.797
same,composite z-score,[2],0.0789
same,composite z-score,[3],-0.138
same,composite z-score,[4],-0.0499
same,composite z-score,[5],-0.12
same,composite z-score,[6],-0.575
same,composite z-score,[7],-0.502
same,z-score,[8],0.538 (inactive)
same,composite z-score,[9],-0.0062
same,composite z-score,[10],0.0373
CCOC(=O)[C@H](CC(C)C)NC(=O)CCC1CC(OC(=O)NCCc2ccc(F)cc2)CC2(CCCC(COC(=O)NCCOc3ccccc3)O2)O1 (stereo not given in full),composite z-score,[1],-0.715
same,composite z-score,[2],-0.409
same,composite z-score,[3],-0.0909
same,composite z-score,[4],0.704
same,composite z-score,[5],1.25
same,composite z-score,[6],0.996
same,composite z-score,[7],1.24
same,z-score,[8],1.99 (inactive)
same,composite z-score,[9],0.283
same,composite z-score,[10],-0.374
